# High-throughput results deposited in PubChem by several laboratories.
# BoNT A protease: inhibitors of Botulinum neurotoxin A light chain protease | multiplex microsphere protease substrate cleavage, flow cytometry | inhibition, % at 10 µM | actives 0.17% (n = 360,000) | AID 588499
# Anthrax LF prot: anthrax lethal factor protease inhibition; P15917; multiplex microsphere protease cleavage assay, LF; inhibition, % at 10 µM; actives 0.12% (n = 360,000); AID 588501
# Target sequence (P15917 whole entry, looked up): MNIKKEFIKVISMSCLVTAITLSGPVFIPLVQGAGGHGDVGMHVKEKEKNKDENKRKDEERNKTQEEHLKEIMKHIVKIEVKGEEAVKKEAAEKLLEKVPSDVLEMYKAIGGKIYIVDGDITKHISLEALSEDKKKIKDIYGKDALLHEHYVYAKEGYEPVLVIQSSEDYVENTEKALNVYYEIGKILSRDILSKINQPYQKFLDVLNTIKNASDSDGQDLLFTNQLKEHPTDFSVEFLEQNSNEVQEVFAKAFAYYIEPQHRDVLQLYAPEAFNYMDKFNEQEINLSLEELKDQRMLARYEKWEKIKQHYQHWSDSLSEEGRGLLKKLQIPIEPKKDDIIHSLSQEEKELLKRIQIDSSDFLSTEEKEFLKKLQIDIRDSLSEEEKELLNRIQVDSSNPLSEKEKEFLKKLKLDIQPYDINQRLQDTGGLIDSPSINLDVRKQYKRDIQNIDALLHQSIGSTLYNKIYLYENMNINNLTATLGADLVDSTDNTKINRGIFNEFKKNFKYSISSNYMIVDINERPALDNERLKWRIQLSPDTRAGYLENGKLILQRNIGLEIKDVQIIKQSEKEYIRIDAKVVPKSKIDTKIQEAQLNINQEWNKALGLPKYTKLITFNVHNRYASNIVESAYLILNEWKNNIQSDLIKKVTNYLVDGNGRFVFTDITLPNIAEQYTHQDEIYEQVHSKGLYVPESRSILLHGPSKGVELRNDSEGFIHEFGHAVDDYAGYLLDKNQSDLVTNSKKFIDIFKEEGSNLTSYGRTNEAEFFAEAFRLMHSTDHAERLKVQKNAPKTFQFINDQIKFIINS
# BoNT F protease: BoNT F light chain protease inhibition | actives 0.22% (n = 360,000) | Multiplex microsphere protease cleavage assay, flow cytometry | inhibition, % at 10 µM; in the data active means inhibition above about 35%, passing the limit was not always enough; inconclusive means no clear call, values can overlap the other calls
# SARS 3CLpro inh-1: SARS-CoV 3CLpro protease inhibition | P0C6X7 | recombinant SARS-CoV 3CLpro, quenched FRET peptide cleavage | inhibition, % at 6 µM | actives 0.14% (n = 290,000) | AID 1706; in the data active means inhibition above about 12%
# Bead autofluor: counter-screen for toxin protease inhibitors: compound fluorescence. compound autofluorescence counterscreen, microsphere flow cytometry; stronger effect = higher value. fluorescence intensity (no concentration beside the values). actives 3.1% (n = 360,000). AID 624483; in the data active means fluorescence intensity above about 16000; inconclusive means no clear call, values can overlap the other calls
# CCHFV vOTU inh: CCHFV vOTU protease inhibition | Pep-AMC fluorescence | inhibition, % at 11.5 µM | actives 0.55% (n = 370,000); in the data active means inhibition above about 30%
# SARS 3CLpro inh-2: confirmation of SARS coronavirus 3C-like protease inhibitors; actives 36% (n = 380); QFRET protease activity assay, 3CLpro; shares compounds with SARS 3CLpro inh-1; inhibition, % at 6 µM; in the data active means inhibition above about 13%
# Hits are given with their value; 0 = inactive; ? = inconclusive; - = no result given. Most compounds without a hit are left out; they make up all but 3.9% or so of the library. Unless noted, no stated cut-off is given here; in the data, active means inhibition above about 30%; inconclusive means no clear call, values can overlap the other calls; inactive means below that.
SMILES,BoNT A protease,Anthrax LF prot,BoNT F protease,SARS 3CLpro inh-1,Bead autofluor,CCHFV vOTU inh,SARS 3CLpro inh-2
Cc1cc(C)c(N(C(=O)Cn2nnc3ccccc32)C(C(=O)NC(C)(C)C)c2ccsc2)c(C)c1 (stereo not drawn),0,0,0,43,0,0,69
O=C(Nc1ccc(C(=O)OC[C@@H]2CCCN3CCCC[C@H]23)cc1)c1cccc(Br)c1,0,0,0,0,0,0,-
Cc1cccc(C)c1NC(=O)CCCn1nc(C)c2c(C)n(-c3ccccc3)nc2c1=O,0,0,0,0,0,0,-
Cc1ccc(-c2nn(-c3ccccc3)cc2NC(=O)CCl)cc1,0,0,0,14,0,0,13
N#CCC[C@@H]1CC[C@]2(CCCN(C(=O)C3CCCCC3)C2)O1,-,-,-,-,-,0,-
Cc1cc(C(=O)CCl)c(C)n1-c1cccc([N+](=O)[O-])c1,0,0,0,20,0,0,60
CC[C@@H](CCCCCC#N)CCC(=O)N(c1ccccc1)c1ccccc1,-,-,-,-,-,0,-
C/C(Cn1nnc([N+](=O)[O-])n1)=N\NC(=O)c1ccc(Cl)c(Cl)c1,0,0,0,14,0,0,0
Cc1ccc(C(=O)O)cc1NC(=S)NC(=O)c1ccc(COc2ccccc2)cc1,0,0,0,16,0,0,13
CCn1c(=O)cc(SCC(=O)NCCCN2CCC(C)CC2)c2ccccc21,0,0,0,0,0,0,-
COc1ccc(C2NC3=C(CCCC3)C(C#N)(C#N)C2(C#N)C#N)cc1 (stereo not drawn),-,-,-,0,-,-,-
Cc1noc(NS(=O)(=O)c2ccc(NC(=O)Nc3ccc(Cl)c(Cl)c3)cc2)c1C,0,0,0,16,0,0,0
Nn1c(SCC(=O)NC2CCCCC2)nnc1-c1ccccc1,0,0,0,0,0,0,-
Cc1ccc2c(c1)c1c(c(=O)n(-c3ccccc3C)c(=O)n1CC(=O)NCC1CCCO1)n2C (stereo not drawn),0,0,0,0,0,0,-
O=c1[nH]c(C2CCN(S(=O)(=O)c3ccccc3F)CC2)nc2c1nnn2Cc1ccc(OC(F)(F)F)cc1,0,0,0,13,0,0,0
O=C(Nc1ccc(OCC(F)(F)C(F)F)c(C(F)(F)F)c1)c1ccccc1O,0,0,0,13,0,0,15
Cc1ccc2[nH]c(=O)c(CN(CCc3ccccc3)Cc3nnnn3CC3CCCO3)cc2c1 (stereo not drawn),0,0,0,57,0,0,0
CC(=O)Nc1nnc(-c2ccco2)o1,0,0,0,0,0,0,-
CCSc1nc2sc3c(c2c(=O)n1-c1ccccc1C)CCN(C)C3,0,0,0,0,0,0,-
CCOC(=O)CC[C@H]1CC[C@]2(CCCN(C(=O)c3ccno3)C2)O1,-,-,-,-,-,0,-
CC(C)CC(=O)NC(=S)Nc1cccc(NC(=O)c2ccccc2)c1,0,0,0,0,0,0,-
CCCCN(CCCNC(=O)Cn1nc(CC)n2c(cc3sc(C)cc32)c1=O)Cc1ccccc1,0,0,0,0,0,0,-
N#CCC(=O)N/N=C/c1c(-c2ccccc2)n(-c2ccccc2)c2ccccc12,0,0,0,22,0,0,23
O=C(Nc1ccc(NC(=S)NC(=O)c2ccccc2Cl)cc1)c1cccc(Cl)c1,0,0,0,16,0,0,0
COc1ccc(C(C(=O)NC(C)(C)C)n2c(=O)c(-c3ccco3)nc3ccccc32)cc1 (stereo not drawn),-,-,-,-,-,0,-
SMILES,BoNT A protease,Anthrax LF prot,BoNT F protease,SARS 3CLpro inh-1,Bead autofluor,CCHFV vOTU inh,SARS 3CLpro inh-2
C=CCn1c(=O)c2ccccc2n2c(SCC(C)=O)nnc12,0,0,0,0,0,0,-
CC(C)(C)c1ccc(C(=O)Nc2ccc(S(=O)(=O)Nc3cnc4ccccc4n3)cc2)cc1,0,0,?,14,0,0,0
CC(=O)Nc1ccc(N(C(=O)Cn2nnc3ccccc32)C(C(=O)NC2CCCC2)c2ccc(O)c(O)c2)cc1 (stereo not drawn),0,0,0,20,0,0,25
O=S(=O)(Nc1cc(F)ccc1F)c1cccc2nonc12,0,0,0,13,0,0,0
COc1ccc(CNCC(O)(c2ccccc2)c2ccc(Cl)cc2)cc1 (stereo not drawn),0,0,0,0,0,0,-
C/C(=N\NC(=O)c1ccc(Cl)c(Cl)c1)c1cccc(NC(=O)C(C)C)c1,0,0,0,23,0,0,0
Cc1ccc(C(=O)n2cnc3ccccc32)cc1C,0,0,0,19,0,0,26
C#CCN1c2ccccc2Sc2cccnc21,0,0,?,0,0,0,-
NC(=S)N/N=C/c1ccc(C23CC4CC(CC(C4)C2)C3)cc1,-,-,-,14,-,-,0
N/C(=N\S(=O)(=O)c1cc(C(F)(F)F)cc(C(F)(F)F)c1)c1ccc(Cl)cc1,0,0,?,14,?,0,0
O=C(CCNC(=O)Cn1cnc2ccccc2c1=O)NCC1CCCO1 (stereo not drawn),0,0,0,17,0,0,0
O=C(CN1C(=O)CC(c2ccco2)Sc2ccccc21)Nc1ccc2c(c1)OCCO2 (stereo not drawn),0,0,0,0,0,0,-
COc1cc(C(C)=O)ccc1OCC(O)Cn1nc(C)c(C(C)=O)c1C (stereo not drawn),0,0,?,0,0,0,-
Cc1ccc(S(=O)(=O)NCC(=O)N(CC2CCCO2)C(C(=O)NC2CCCCC2)C(C)C)cc1 (stereo not drawn),0,0,0,0,0,0,-
CCc1ccc(S(=O)(=O)/N=C2\C=C(Nc3ccc(C(=O)O)cc3)C(=O)c3ccccc32)cc1,0,0,0,17,0,112,0
Cc1cccc(NC(=S)NN2CCOCC2)c1C,0,0,0,13,0,0,0
NC(Cc1ccc(C(F)(F)F)cc1)c1csc(Nc2ccc(C(=O)c3ccccc3)cc2)n1 (stereo not drawn),0,0,0,-,0,0,-
O=C1NC(=O)N(c2ccccc2F)C(=O)/C1=C/c1cn(CC(=O)N2CCOCC2)c2ccccc12,-,-,-,18,-,0,18
O=C(CCNC(=O)C1CCN(S(=O)(=O)c2ccccc2)CC1)NCc1cccnc1,0,0,0,-,0,0,-
O=C(Nc1ccccc1N1CCN(C(=O)c2ccc(Cl)cc2)CC1)c1cccc([N+](=O)[O-])c1,0,0,0,14,0,0,0
COC(=O)CN(C(=S)Nc1ccccc1)C1CC(=O)N(c2ccc(OC)cc2)C1=O (stereo not drawn),0,0,0,0,0,-,-
O=C(C1CC2C=CC1C2)N1CCN(c2ccccc2)CC1 (stereo not drawn),0,0,0,0,0,0,-
S=C(c1ccc(-c2ccccc2Cl)o1)N1CCCCC1,0,0,0,27,0,0,0
COc1ccc(S(=O)(=O)N2CCN(CC(=O)NC(Cc3ccccc3)C(C)=O)CC2)cc1 (stereo not drawn),0,0,0,-,0,0,-
O=C(NCc1ccccn1)c1ccccc1OCc1ccccc1Cl,0,0,0,-,0,0,-
Cc1cccc(NS(=O)(=O)c2nnc(NC(=O)c3ccc(Cl)cc3)s2)c1,0,0,0,13,0,0,0
O=C(Nc1ccccc1)NN(C(=O)CCl)c1ccccc1,0,0,0,32,0,0,36
Cc1cccc(NC(=S)NN2CCN(C)CC2)c1C,0,0,0,0,0,0,-
